Hits are enriched below; roughly 11% of the tested compounds scored in any of these assays.
G9a inh – qHTS Assay for Inhibitors of Histone Lysine Methyltransferase G9a | Histone-lysine N-methyltransferase EHMT2 (Homo sapiens), Q96KQ7 | G9a H3K9 monomethylation, AlphaScreen, 2 h | Potency, µM (highest dose often 102 µM), for the others: top-dose activity, negative = inhibition, hits mostly inhibitors | actives 8.8% (n = 350,000) | AID 504332, 2011; note: % is set by controls: 0 for no effect and ±100 for the full control effect; nearly all actives have a fitted effect of over 75% in size
Target sequence (Q96KQ7 913-1193 limits assumed): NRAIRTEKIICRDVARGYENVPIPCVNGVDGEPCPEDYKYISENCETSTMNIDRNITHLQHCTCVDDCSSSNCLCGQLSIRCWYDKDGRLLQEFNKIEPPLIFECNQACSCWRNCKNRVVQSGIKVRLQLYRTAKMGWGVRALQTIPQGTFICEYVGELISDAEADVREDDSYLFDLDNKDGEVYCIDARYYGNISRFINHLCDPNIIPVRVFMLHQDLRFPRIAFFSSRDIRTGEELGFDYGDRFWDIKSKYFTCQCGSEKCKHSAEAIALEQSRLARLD
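AlphaScreen detection with an anti-monomethyl H3K9 antibody quantified product after a 2 h room-temperature reaction containing 500 nM biotinylated H3K9 peptide, 20 µM SAM and 20 nM enzyme, which had been preincubated 15 min with compound.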
HP1b chromo inh – HTS for Inhibitors of HP1-beta Chromodomain Interactions with Methylated Histone Tails; AlphaScreen HP1-beta / biotin-H3K9me3 peptide binding; AID 540317, 2011; Potency, µM (doses to about 114 µM), for the others: at the top dose activity change, negative = inhibition, hits mostly inhibitors; actives 0.56% (n = 390,000); Chromobox protein homolog 1 (Homo sapiens), P83916; note: nearly all actives have a fitted effect of over 70% in size
Target sequence (P83916 whole entry, looked up): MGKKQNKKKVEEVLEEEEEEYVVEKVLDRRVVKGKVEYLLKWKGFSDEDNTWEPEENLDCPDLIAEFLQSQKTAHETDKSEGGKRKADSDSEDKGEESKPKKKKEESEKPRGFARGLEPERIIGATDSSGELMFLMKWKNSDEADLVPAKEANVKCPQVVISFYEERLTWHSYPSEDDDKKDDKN
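Compound inhibition of the preformed complex between 50 nM HP1-beta and 50 nM biotinylated H3K9me3 peptide was read by AlphaScreen. Buffer was PBS pH 7.4 with 0.01% Tween-20. Incubations ran 30 min at room temperature, with 10 ug/mL donor/acceptor beads.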
BAZ2B block – qHTS Assay for Inhibitors of BAZ2B. AlphaScreen BAZ2B-H3K14Ac peptide displacement. Bromodomain adjacent to zinc finger domain protein 2B (Homo sapiens), Q9UIF8. Potency, µM (highest dose often 114 µM), for the others: at the highest dose activity change, negative = inhibition, hits mostly inhibitors. AID 504333, 2011. actives 4.4% (n = 360,000); note: % is set by controls: 0 for no effect and ±100 for the full control effect; nearly all actives have a fitted effect of over 60% in size
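In this displacement format the biotinylated H3(5-23) peptide acetylated at Lys14 serves as ligand at 50 nM, with BAZ2B at 50 nM in PBS pH 7.4 containing 0.01% Tween-20. Donor and acceptor beads are 10 ug/mL final.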
L3MBTL1 inh – qHTS Assay for the Inhibitors of L3MBTL1; Lethal(3)malignant brain tumor-like protein 1 (Homo sapiens), Q9Y468; AlphaScreen L3MBTL1–H3K9me1 peptide binding; Potency, µM (highest dose often 57.1 µM), for the others: at the highest dose activity, negative = inhibition, actives largely listed as inhibitors; actives 0.66% (n = 230,000); note: % is set by controls: 0 for no effect and ±100 for the full control effect; nearly all actives have a fitted effect of over 60% in size
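AlphaScreen proximity signal between nickel-chelate acceptor and streptavidin donor beads (final 10 ug/mL) reports binding of 50 nM L3MBTL1 to 75 nM biotin-H3 K9me1 peptide; complex incubated with compounds 30 min at room temperature; cefsulodin titration as control.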
JMJD2A Tudor – qHTS Assay for Inhibitors of JMJD2A-Tudor Domain; Lysine-specific demethylase 4A (Homo sapiens), O75164; AlphaScreen JMJD2A-Tudor / H3K4me3 peptide binding; Potency, µM (doses to about 114 µM), without a hit: at the top dose activity change, negative = inhibition, most hits filed as inhibitors; actives 4.4% (n = 390,000); AID 504339, 2011; note: % is set by controls: 0 for no effect and ±100 for the full control effect; nearly all actives have a fitted effect of over 50% in size
The depositor's hits bear a star; [ ] = another dose, or the depositor's remark. Calls come from the whole dose curve; as a rule, active = well fitted inhibition curve with a large enough effect; inconclusive = small, poorly fitted or top-dose-only effect; inactive = no such curve, though single readings can be large or run the other way. Potency is the fitted concentration of half-maximal effect.

N#C/C(=C\c1ccc(O)c(O)c1)C(=O)Nc1cccc2ncccc12 was read as G9a inh 8.9µM*, HP1b chromo inh -8%, BAZ2B block inconclusive and JMJD2A Tudor inconclusive.
For O=C(NC(=S)Nc1ccc2cn[nH]c2c1)c1ccccc1 the results were G9a inh 45µM*, HP1b chromo inh 18%, BAZ2B block -2%, L3MBTL1 inh 6% and JMJD2A Tudor -8%.
CC(C)(C)CN1CCNC(=O)C1CC(=O)N1CCOc2ccccc2C1 (stereo unspecified) was read as G9a inh 50µM*, HP1b chromo inh 32%, BAZ2B block -1%, L3MBTL1 inh 5% and JMJD2A Tudor -6%.
Screening CCCn1c(=O)sc2cc(NC(=O)COc3ccc(Cl)cc3)ccc21 returned G9a inh -3%[59 µM], HP1b chromo inh 10%, BAZ2B block -4% and JMJD2A Tudor -12%.
Cc1ccc(NC(=O)CCNC(=O)Nc2ccccc2)cc1S(=O)(=O)N(C)C was read as G9a inh 5%[2.33 µM], HP1b chromo inh 11%, BAZ2B block -1%, L3MBTL1 inh -10% and JMJD2A Tudor -26%.
For CCCCn1c(=O)[nH]c(=O)c2c1nc(-c1ccc([N+](=O)[O-])cc1)n2CC the results were G9a inh inconclusive, HP1b chromo inh 27%, BAZ2B block 20% and JMJD2A Tudor -3%.
Screening COc1ccc(C2CC(=O)N3CN(Cc4ccco4)CSC3=C2C#N)cc1 (stereo unspecified) returned G9a inh 0.89µM*, HP1b chromo inh inconclusive, BAZ2B block inconclusive, L3MBTL1 inh -6% and JMJD2A Tudor 7.1µM*.
`CSc1cccc(NC(=O)c2ccc3c(c2)c(C)c(C)n3Cc2ccc(F)cc2)c1` gave G9a inh -6%[59 µM], HP1b chromo inh 15%, BAZ2B block -13% and JMJD2A Tudor -32%.
Cc1ccc(C(=O)CN2CCN(c3ccccn3)CC2)c(C)c1 was read as G9a inh 40µM*, HP1b chromo inh 36%, BAZ2B block -15% and JMJD2A Tudor -19%.
`CN(CC(=O)Nc1ccc(F)c(Cl)c1)S(=O)(=O)c1ccc2c(c1)n(C)c(=O)c(=O)n2C` gave HP1b chromo inh 10%[57 µM], BAZ2B block -15% and JMJD2A Tudor -11%.
For Cc1ccc(C(=O)Nc2ccc(N3CCCC3)cc2)c(C)c1 the results were HP1b chromo inh inconclusive, BAZ2B block inconclusive, L3MBTL1 inh -19% and JMJD2A Tudor 50µM*.
`Cc1[nH]c(=S)n(CC2CCCO2)c1C` (stereo unspecified) gave G9a inh inconclusive, HP1b chromo inh -16%, BAZ2B block 0%, L3MBTL1 inh 3% and JMJD2A Tudor 28µM*.
`O=C(NCCS(=O)(=O)N1CCN(c2ccccc2F)CC1)C(c1ccccc1)c1ccccc1` gave G9a inh -5%[59 µM], HP1b chromo inh 22%[57 µM], BAZ2B block 4% and JMJD2A Tudor -1%.
COc1ccc(/C=N/NC(=O)C[n+]2ccccc2)c(OC)c1 was read as G9a inh -19%, HP1b chromo inh 41%, BAZ2B block -13%, L3MBTL1 inh 2% and JMJD2A Tudor 3%.
Screening COc1cc(NC(=O)c2cc3ccccc3cc2O)c(OC)cc1Cl returned G9a inh 21%[12.7 µM], HP1b chromo inh 56%, BAZ2B block -26% and JMJD2A Tudor 3%.
For CCN1/C(=C/C=C/C=C/c2sc3ccccc3[n+]2CC)Sc2ccccc21 the results were G9a inh 28µM*, BAZ2B block 11µM* and L3MBTL1 inh inconclusive.
Screening Cc1ccc(OC(=O)c2ccc3c(=O)n4c(nc3c2)CCC4)cc1 returned G9a inh -8%, HP1b chromo inh 19%, BAZ2B block inconclusive, L3MBTL1 inh -6% and JMJD2A Tudor -26%.
`COc1cccc(C(=O)NC(=S)Nc2ccc3oc(=O)ccc3c2)c1` gave G9a inh 40µM*, HP1b chromo inh 17%, BAZ2B block 3%, L3MBTL1 inh 3% and JMJD2A Tudor -26%.
Screening Cc1ccc(NC(=O)Cn2c(=O)oc3cc(S(=O)(=O)N4CCCCCC4)ccc32)cc1Cl returned G9a inh -3%[59 µM], HP1b chromo inh 25%, BAZ2B block 1% and JMJD2A Tudor -9%.
`Cc1ccc(S(=O)(=O)N2Cc3ccccc3CC2C(=O)Nc2ccc3c(c2)OCO3)cc1` (stereo unspecified) gave G9a inh inconclusive, HP1b chromo inh inconclusive, BAZ2B block inconclusive and JMJD2A Tudor 79µM*.
Screening COc1ccc(CNc2cc(-c3ccoc3)ncn2)c(OC)c1 returned G9a inh 3%[0.501 µM].

Screening results deposited in PubChem BioAssay by National Center for Advancing Translational Sciences (NCATS).
